Test [1] can be described thus: qHTS for Inhibitors of the Functional Ribonucleoprotein Complex (vRNP) of Lassa (LASV) Arenavirus: LASV Primary Screen - GLuc reporter signal (AID 1347082; calls by dose curve; tested in HEK293 reporter line; also: nearly all actives have a fitted effect of over 60% in size). In general terms: qHTS replaces the single test concentration by a dilution series.
Test [2] in a line: qHTS for Inhibitors of the Functional Ribonucleoprotein Complex (vRNP) of Lassa (LASV) Arenavirus: Viability assay - alamar blue signal for LASV Primary Screen (AID 1347083; calls by dose curve; tested in HEK293 reporter line; also: nearly all actives have a fitted effect of over 80% in size).
Test [3] in a line: qHTS for Inhibitors of the Functional Ribonucleoprotein Complex (vRNP) of Lymphocytic Choriomeningitis Arenaviruses (LCMV): Viability assay - alamar blue signal for LCMV Primary Screen (AID 1347085; calls by dose curve; tested in HEK293 reporter line; also: nearly all actives have a fitted effect of over 80% in size).
In test [4] the target is Nucleoprotein (Lymphocytic choriomeningitis virus (strain Armstrong)) (UniProt P09992). Briefly: qHTS for Inhibitors of the Functional Ribonucleoprotein Complex (vRNP) of Lymphocytic Choriomeningitis Arenaviruses (LCMV): LCMV Primary Screen - GLuc reporter signal (AID 1347086). Also: nearly all actives have a fitted effect of over 70% in size.
Chain of Nucleoprotein (Lymphocytic choriomeningitis virus (strain Armstrong)) (P09992 whole entry, looked up): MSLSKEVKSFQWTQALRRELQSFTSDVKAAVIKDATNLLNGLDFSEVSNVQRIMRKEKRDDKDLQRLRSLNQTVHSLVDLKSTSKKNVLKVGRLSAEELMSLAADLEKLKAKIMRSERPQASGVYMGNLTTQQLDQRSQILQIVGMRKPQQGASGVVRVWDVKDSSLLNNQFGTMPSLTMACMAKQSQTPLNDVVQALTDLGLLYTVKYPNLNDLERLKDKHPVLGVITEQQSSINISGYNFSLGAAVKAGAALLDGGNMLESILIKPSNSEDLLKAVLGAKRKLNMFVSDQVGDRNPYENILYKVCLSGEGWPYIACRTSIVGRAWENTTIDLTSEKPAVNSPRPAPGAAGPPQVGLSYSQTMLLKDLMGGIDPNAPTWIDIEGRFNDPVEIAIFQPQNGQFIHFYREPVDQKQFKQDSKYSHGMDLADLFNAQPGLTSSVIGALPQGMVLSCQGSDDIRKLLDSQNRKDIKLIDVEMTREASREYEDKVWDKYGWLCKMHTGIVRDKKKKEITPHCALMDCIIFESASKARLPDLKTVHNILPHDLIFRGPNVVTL

Each structure is given as a SMILES string. Inconclusive results are not listed. Activity calls are given as the source filed them. Unless noted, calls follow the shape of the full dose curve.

This passage reports Potency results from PubChem BioAssay (NCATS).
Potency is read from the fitted curve at half-maximal effect.

As for `COc1ccc(CCN(C)CCCOc2ccc(S(=O)(=O)c3[nH]c4ccccc4c3C(C)C)cc2)cc1OC`, the Potency result in test [1], in test [2], in test [3] and in test [4] was “inactive” each time.

Regarding `CCCCCCCc1ccc(CCc2cccc(O)c2C(=O)O)cc1`, the Potency entry in test [1], in test [2], in test [3] and in test [4] was “inactive” in each case.

On to `CCn1cc(C(=O)O)c(=O)c2cc3c(cc21)OCO3`, for which the Potency result in test [1], in test [2], in test [3] and in test [4] was “inactive” throughout.

For `CC(C)C[C@H](NC(=O)[C@@H](O)[C@H](N)Cc1ccccc1)C(=O)O`, the Potency entry in test [1], in test [2], in test [3] and in test [4] was “inactive” each time.

For the compound `CC(C[N+](C)(C)C)OC(N)=O` (stereo not given), the Potency result in test [1], in test [2], in test [3] and in test [4] was “inactive” in each case.

For `O=C(Nc1ccc(OC(F)(F)F)cc1)c1sccc1NCc1ccnc2ccccc12`, the Potency entry in test [1], in test [2], in test [3] and in test [4] was “inactive” in each case.

For `CN1[C@@H]2CC[C@H]1CC(OC(=O)C(O)c1ccccc1)C2` (stereo not given in full), the Potency entry in test [1], in test [2], in test [3] and in test [4] was “inactive” throughout.

Turning to `O=C(C=Cc1cccnc1)NCCCCC1CCN(C(=O)c2ccccc2)CC1`, the Potency in test [1] was 68.5 nM (active); in test [2], 61.1 nM (active); in test [3] it was 38.5 nM (active); in test [4], 38.5 nM (active).

Take `COc1ccc(C2=N[C@H](c3ccc(Cl)cc3)[C@H](c3ccc(Cl)cc3)N2C(=O)N2CCNC(=O)C2)c(OC(C)C)c1`: the Potency result in test [1], in test [2], in test [3] and in test [4] was “inactive” in each case.

`Cc1cn(-c2cc(NC(=O)c3ccc(C)c(Nc4nccc(-c5cccnc5)n4)c3)cc(C(F)(F)F)c2)cn1`: the Potency entry in test [1], in test [2], in test [3] and in test [4] was “inactive” each time.

Regarding `Nc1cccc(S(=O)(=O)N2CCCN(S(=O)(=O)c3ccc4c(c3)OCCO4)CC2)c1`, the Potency result in test [1], in test [2], in test [3] and in test [4] was “inactive” throughout.

Turning to `CCOC(=O)C(=O)CCCCCCl`, the Potency result in test [1], in test [2], in test [3] and in test [4] was “inactive” each time.

On to `CN(C)c1ccc(C2Nc3ccc4ccccc4c3C3=C2C(=O)CC(C)(C)C3)cc1Br` (stereo not given), for which the Potency entry in test [1], in test [2], in test [3] and in test [4] was “inactive” in each case.

On to `COc1c(N2CCNC(C)C2)c(F)cc2c(=O)c(C(=O)O)cn(C3CC3)c12` (stereo not given), for which the Potency result in test [1], in test [2], in test [3] and in test [4] was “inactive” throughout.

On to `O=S(c1cc(Cl)cc(Cl)c1O)c1cc(Cl)cc(Cl)c1O`, for which the Potency entry in test [1], in test [2], in test [3] and in test [4] was “inactive” in each case.

In the case of `COc1c(C)cnc(Cn2cnc3c(Cl)nc(N)nc32)c1C`, the Potency in test [1] was 1370 nM (active); in test [2], 611 nM (active); in test [3], 685 nM (active); in test [4], 344 nM (active).

For `CC[C@@H]1C(=O)OC[C@@H]1Cc1cncn1C`, the Potency entry in test [1], in test [2], in test [3] and in test [4] was “inactive” each time.

Consider `CCC(=C(c1ccccc1)c1ccc(OCCN(C)C)cc1)c1ccccc1`, for which the Potency result in test [1], in test [2], in test [3] and in test [4] was “inactive” throughout.

As for `CCC(C(=O)O)c1ccc(N2Cc3ccccc3C2=O)cc1` (stereo not given), the Potency entry in test [1], in test [2], in test [3] and in test [4] was “inactive” throughout.

On to `O=C(O)CCc1ccc(NCc2cccc(Oc3ccccc3)c2)cc1`, for which the Potency result in test [1], in test [2], in test [3] and in test [4] was “inactive” each time.

Turning to `CCN1CCN(Cc2ccc(-c3cc4c(N[C@H](C)c5ccccc5)ncnc4[nH]3)cc2)CC1`, the Potency result in test [1], in test [3] and in test [4] was “inactive” in each case. Moreover, the Potency in test [2] is 7.7 nM (active).

As for `COc1nc(C)cnc1NS(=O)(=O)c1cccnc1-c1ccc(-c2nnco2)cc1`, the Potency entry in test [1], in test [2], in test [3] and in test [4] was “inactive” throughout.

As to `CC[N+](C)(CC)CCOC(=O)C(O)(c1ccccc1)C1CCCCC1` (stereo not given), the Potency result in test [1], in test [2], in test [3] and in test [4] was “inactive” throughout.

With `Clc1ccc(-c2nc3sccn3c2C=NOCc2ccc(Cl)c(Cl)c2)cc1`, the Potency entry in test [1], in test [2], in test [3] and in test [4] was “inactive” throughout.

Consider `c1ccc(-c2nn3c(c2-c2ccnc4cc(OCCN5CCOCC5)ccc24)CCC3)nc1`, for which the Potency entry in test [1], in test [2], in test [3] and in test [4] was “inactive” in each case.

As for `C=CC(=O)Nc1cccc(Oc2nc(Nc3ccc(N4CCN(C)CC4)cc3OC)ncc2Cl)c1`, the Potency result in test [1] and in test [4] was “inactive” throughout. Also, the results for the Potency in test [2] and in test [3] were 38.5 nM (active) and 48.5 nM (active), respectively.

For `CCCCc1ccc(NS(=O)(=O)c2ccc(C)c(C(=O)N3CCN(c4cccc(C)c4C)CC3)c2)cc1`, the Potency entry in test [1], in test [2], in test [3] and in test [4] was “inactive” each time.

For the compound `CCC(C)(Oc1ccc(C2(c3ccc(OC(C)(CC)C(=O)O)cc3)CCCCC2)cc1)C(=O)O` (stereo not given), the Potency entry in test [1], in test [2], in test [3] and in test [4] was “inactive” throughout.

As to `O=C(O)[C@@H](c1ccc(OCc2ccc3ccccc3n2)cc1)C1CCCC1`, the Potency result in test [1], in test [2], in test [3] and in test [4] was “inactive” throughout.

`CCN(c1ccccc1)c1cc(NC)[n+](C)c(C)n1`: the Potency entry in test [1], in test [2], in test [3] and in test [4] was “inactive” throughout.

`O=S(=O)(CC1CS1)c1ccc(Oc2ccccc2)cc1` (stereo not given): the Potency entry in test [1], in test [2], in test [3] and in test [4] was “inactive” each time.

In the case of `O=C(NCCS(=O)(=O)c1ccc(C(F)(F)F)cn1)c1ccc(Cl)cc1`, the Potency result in test [1], in test [2], in test [3] and in test [4] was “inactive” throughout.

On to `O=C(Oc1ccccc1)c1cccc(C(=O)Oc2ccccc2)c1`, for which the Potency result in test [1], in test [2], in test [3] and in test [4] was “inactive” each time.

In the case of `CC(C)c1ccccc1Cc1cc(C(=O)Nc2ccc(S(=O)(=O)c3ccccc3C(C)(C)C)cc2)c(O)c(O)c1O`, the Potency in test [1] is 21700 nM (active); in test [2], 19300 nM (active); in test [3], 24300 nM (active); in test [4] it was 24300 nM (active).

Turning to `Cc1ccc(-c2ncn(-c3ccc(Nc4nccc(-c5cccc(N6CCOCC6)c5)n4)cc3)n2)cn1`, the Potency entry in test [1] and in test [4] was “inactive” each time. Further, the Potency in test [2] and in test [3] was 485 nM (active) throughout.

For the compound `O=c1[nH]c(-c2ccc(C(F)(F)F)cc2)nc2c1CSCC2`, the Potency entry in test [1], in test [2], in test [3] and in test [4] was “inactive” each time.

`Nc1ccccc1NC(=O)c1ccc(CNc2nccc(-c3cccnc3)n2)cc1`: the Potency result in test [1] and in test [4] was “inactive” each time. Further, the Potency in test [2] was 6850 nM (active); in test [3], 12200 nM (active).

Take `CC(C)OC(=O)c1cc(C(=O)OC(C)C)cc([N+](=O)[O-])c1`: the Potency result in test [1], in test [2], in test [3] and in test [4] was “inactive” each time.

`CCCCOCCOc1nc(-c2ccc(C(=O)O)c(F)c2)sc1C`: the Potency result in test [1], in test [2], in test [3] and in test [4] was “inactive” in each case.

Regarding `COCCn1c2c([n+](Cc3cnccn3)c1C)C(=O)c1ccccc1C2=O`, the Potency in test [1] is 109 nM (active); in test [2] it was 109 nM (active); in test [3] it was 96.8 nM (active); in test [4] it was 68.5 nM (active).

Regarding `CC(=O)Oc1cccc(C)c1`, the Potency entry in test [1], in test [2], in test [3] and in test [4] was “inactive” each time.

Take `CCCCC(CC)COC(=O)c1ccc(N(C)C)cc1` (stereo not given): the Potency result in test [1], in test [2], in test [3] and in test [4] was “inactive” throughout.

As for `COc1ccc2c(c1)CC[C@H]1[C@@H]2CC[C@]2(C)[C@@H](NCCCCCCN3C(=O)C=CC3=O)CC[C@H]12`, the Potency entry in test [1], in test [2], in test [3] and in test [4] was “inactive” each time.

As for `CC(C)=CCCC(C)=CCCC(C)=CCSc1ccccc1C(=O)O`, the Potency in test [1] was 5440 nM (active); in test [2], 2430 nM (active); in test [3] it was 9680 nM (active); in test [4], 4320 nM (active).

As for `CC(C)(C)c1nnc(NS(=O)(=O)c2ccccc2)s1`, the Potency entry in test [1], in test [2], in test [3] and in test [4] was “inactive” throughout.

Consider `CN1Cc2cc(C(=O)N3CCC(C4CCNCC4)CC3)ccc2N[C@@H](CC(=O)O)C1=O`, for which the Potency result in test [1], in test [2], in test [3] and in test [4] was “inactive” throughout.

In the case of `CNC(=O)c1ccc(N2C(=S)N(c3ccc(C#N)c(C(F)(F)F)c3)C(=O)C2(C)C)cc1F`, the Potency result in test [1], in test [2], in test [3] and in test [4] was “inactive” each time.

`O=C1CCCC2=C1C(c1[nH]ncc1Cl)N=C(Nc1nc3ccccc3o1)N2` (stereo not given): the Potency entry in test [1], in test [2], in test [3] and in test [4] was “inactive” in each case.

Turning to `CC(C)(C)c1cc(C(=O)O)c(NC(=O)Nc2ccc3[nH]ncc3c2)s1`, the Potency entry in test [1], in test [2], in test [3] and in test [4] was “inactive” in each case.

Regarding `[O-][n+]1cccc(/C(Cl)=N/OC[C@@H](O)CN2CCCCC2)c1`, the Potency entry in test [1], in test [2], in test [3] and in test [4] was “inactive” each time.
